Rows were chosen to be rich in hits. Some 4.1% of all compounds tested hit in one or more screens of this group.
AMA1-RON2 inh – disrupts binding of P. falciparum AMA1 to RON2; 360,000 tested, 0.2% active; AID 720542; AlphaScreen AMA1-biotinylated RON2 peptide binding; Potency, µM (series often up to 58.2 µM), for inactives: top-dose activity change, negative = inhibition, most hits filed as inhibitors;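 also: 0% = vehicle wells and -100% = peptide control; nearly all actives have a fitted effect of over 45% in size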
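AMA1 (3D7) with his tag at 25 nM final met compounds first, then biotinylated RON2 peptide at 25 nM; detection used donor plus acceptor beads, 10 µg/mL apiece, read by AlphaScreen after 30 min at room temperature.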
FMDV inh – foot and mouth disease virus antiviral activity. FMDV antiviral cell-based qHTS. Potency, µM (doses to about 57.9 µM), for the others: top-dose activity change, negative = inhibition, most hits filed as inhibitors. 410,000 tested, 1.2% active; calls by dose curve; tested in HEK293T cells; also: read-out not given here; nearly all actives have a fitted effect of over 45% in size
Sm TGR block – blocks Schistosoma mansoni thioredoxin glutathione reductase | Q962Y6 | 360,000 tested, 3% active | Potency, µM (series often up to 114 µM), without a hit: at the highest dose activity change, negative = inhibition, actives largely listed as inhibitors | purified TGR, DTNB reduction, TNB absorbance 405 nm; also: nearly all actives have a fitted effect of over 60% in size
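TGR 20 nM + NADPH 100 uM (dispensed conc.), cpd preinc 15 min RT; start with NADPH (500 uM addition) then DTNB (15 mM addition). Kinetic TNB absorbance, 405 nm filter. Four-parameter Hill fit across titration.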
AmpC inh detg – blocks E. coli AmpC beta-lactamase in detergent assay; P00811; AID 485294; Potency, µM (titrated, usually from 114 µM), without a hit: top-dose activity change, negative = inhibition, usual class: inhibitors; AmpC hydrolysis of nitrocefin, absorbance 480 nm, 0.01% Triton; 370,000 tested, 0.041% active;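 also: 0% = no-compound wells and -100% = no-enzyme wells; nearly all actives have a fitted effect of over 25% in size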
Target sequence (P00811 whole entry, looked up): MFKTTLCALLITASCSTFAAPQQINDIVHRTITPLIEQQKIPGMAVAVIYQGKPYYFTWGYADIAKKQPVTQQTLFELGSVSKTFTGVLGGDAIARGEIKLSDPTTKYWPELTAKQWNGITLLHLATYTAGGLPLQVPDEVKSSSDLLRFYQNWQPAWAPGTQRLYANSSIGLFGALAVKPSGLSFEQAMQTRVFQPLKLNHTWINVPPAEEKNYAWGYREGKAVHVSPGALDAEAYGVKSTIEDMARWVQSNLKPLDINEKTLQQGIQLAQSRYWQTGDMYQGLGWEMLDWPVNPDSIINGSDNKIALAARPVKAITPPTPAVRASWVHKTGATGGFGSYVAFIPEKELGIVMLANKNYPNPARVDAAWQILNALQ
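AmpC (5.3 nM in the dispensed reagent) in 20 mM phosphate pH 7.0 with 0.01% (detergent screen) or 0.0001% Triton X-100 was preincubated with compounds for 15 min at room temperature. Nitrocefin was then added from an 800 uM solution, and hydrolysis was followed at 480 nm.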
AmpC no deterg – blocks E. coli AmpC beta-lactamase in detergent-free assay; P00811; 330,000 tested, 0.52% active; AmpC nitrocefin hydrolysis, absorbance 480 nm, 0.0001% Triton; Potency, µM (highest dose often 57.1 µM), inactives show at the highest dose activity change, negative = inhibition, hits mostly inhibitors;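 also: plate controls were no compound for no effect and no enzyme for full effect; nearly all actives have a fitted effect of over 20% in size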
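AmpC (5.3 nM in the dispensed reagent) in 20 mM phosphate pH 7.0 with 0.01% (detergent screen) or 0.0001% Triton X-100 was preincubated with compounds for 15 min at room temperature. Nitrocefin was then added from an 800 uM solution, and hydrolysis was followed at 480 nm.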
* = called active by the depositor; ? = inconclusive; . = no result shown; ! = not active in a repeat. Unless noted, calls follow the shape of the dose curve; as a rule, active = well fitted curve in the direction sought with a large enough effect; inconclusive = small, poorly fitted or top-dose-only effect, or another doubt; inactive = no such curve, though single readings can be large; an effect the other way counts as inactive or inconclusive. Unless noted, % is scaled to controls: 0 for no effect and ±100 for the full control effect; potency is read from the fitted curve at half-maximal effect.

SMILES | AMA1-RON2 inh | FMDV inh | Sm TGR block | AmpC inh detg | AmpC no deterg
CC(=O)c1cccc(NC(=O)[C@H](Cc2ccccc2)N2Cc3ccccc3C2=O)c1 | . | 24% | 9% | -14% | .
Cc1nnc(SCC2=C(C(=O)O)N3C(=O)C(NC(=O)c4cc(F)c(F)cc4Cl)C3SC2)s1 (stereo not given) | 13% | -13% | 16µM* | ? | -37%
COc1ccc(OC(=O)c2nc(SCc3ccccc3C)ncc2Cl)cc1 | . | -28% | 5% | 28% | .
Cc1cccc2sc(NC(=O)CN(C)S(=O)(=O)c3cccs3)nc12 | -6% | 40µM* | -11% | ? | -20%
COCCC(=O)N(Cc1ccc2c(c1)OCO2)C(C(=O)NC1CCCCC1)c1ccncc1 (stereo not given) | -1% | -1% | -36% | ? | -16%
CCN1CCN(C(=O)C2CCN(Cc3nc(-c4cccc(Cl)c4)oc3C)CC2)CC1 | 7% | -14% | 0% | ? | 118%
Fc1ccccc1C1CC(c2ccco2)=Nc2ccccc2S1 (stereo not given) | -7% | 9% | 8.9µM* | 11% | -23%
Cc1ccc(Cn2c(C(C)NC(=O)c3ccccc3)nc3ccccc32)cc1 (stereo not given) | . | -16% | 5% | 13% | .
O=C(c1ccccc1)N1CCN(c2ncnc3sc4c(c23)CCC4)CC1 | -8% | 22µM* | -16% | -4% | 19%
O=C1CCCc2cc(S(=O)(=O)NCC3CCC(C(=O)NCc4ccccc4Cl)CC3)ccc2N1 (stereo not given) | . | 6% | 2% | -6% | .
Cc1cccc(NC(=O)C2C3C=CC(O3)C2C(=O)O)c1C (stereo not given) | -2% | 22% | 45µM* | -1% | -19%
Cc1ccc2cc(CCNC(=O)c3cccc([N+](=O)[O-])c3)c(=O)[nH]c2c1C | 1% | 22µM* | -17% | ? | -10%
O=[N+]([O-])c1ccc(S(=O)(=O)N2CCn3cccc3C2c2ccccc2F)cc1 (stereo not given) | . | ? | 35µM* | 10% | .
CCC(C)[C@H](NC(=O)NC1CCCc2ccccc21)C(=O)O (stereo not given in full) | -8% | 18% | -16% | 0% | -18%
Cc1ccc(Cl)cc1Nc1nc(-c2sc(NC(=O)c3ccccc3)nc2C)cs1 | . | . | 0% | -9% | -43%
CCOc1cccc(CNc2ccc(O)cc2)c1OCc1ccccc1Cl | -8% | ? | 45µM*! | -14% | -54%
CCOC(=O)c1c(C)oc2c1c(C(c1cccnc1)N1CCCCC1)c(O)c1ccccc12 (stereo not given) | 7% | -6% | 0.71µM* | -12% | -5%
CCc1ccc(-n2c(CCC(=O)O)ccc2-c2ccc(F)cc2)cc1 | . | 4% | ? | -6% | .
Cc1occc1C(=O)Nc1cccc(-c2nc(CNC(=O)c3ccc(N4CCCCC4)cc3)c(C)o2)c1 | . | 20% | . | . | .
CC1CC(C)CN(C(=O)c2ccc3c(c2NCCO)C(=O)c2ccccc2C3=O)C1 (stereo not given) | 22µM* | -21% | 1% | -8% | 129%
COc1ccc(C(=O)CCC(=O)Nc2cc(Cl)c(O)c(Cl)c2)cc1 | -8% | -13% | 35µM* | -6% | -37%
O=C(CC(c1ccccc1)C1CCCCC1=O)c1ccco1 (stereo not given) | 1% | -25% | ? | -3% | -13%
O=C(NCCc1ccc(Cl)cc1)c1ccc2c(c1)N(Cc1ccc(F)cc1Cl)C(=O)CS2 | . | -24% | -2% | 2% | .
Cc1ccc2c(c1)N(C(=O)CCC(=O)N1CCN(c3cccc(C)c3C)CC1)CCO2 | -6% | 14µM* | 15% | 2% | 67%
CCCOc1ccc(/C=C2/C(=O)ON=C2C)cc1Cl | -24% | 0% | ? | -14% | -4%
SMILES | AMA1-RON2 inh | FMDV inh | Sm TGR block | AmpC inh detg | AmpC no deterg
O=C(Nc1ccc2c(c1)OCO2)c1ccc(Br)c(S(=O)(=O)N2CCCC2)c1 | 4% | ? | -34% | -14% | -34%
O=C(NCc1ccccc1Cl)C1CCN(C(=O)N2CCOc3ccccc32)CC1 | . | -6% | 4% | -3% | .
O=C(CSc1ncnc2c1nnn2Cc1ccc(F)cc1)NC1CCCCC1 | -3% | -28% | -3% | ? | -3%
O=[N+]([O-])c1c(Nc2ccccn2)cc(Cl)c2nonc12 | -18% | 13µM* | 0.89µM* | -11% | -14%
CCOC(=O)c1c(C)oc2c1c(C(c1ccccc1)N1CCOCC1)c(O)c1ccccc12 (stereo not given) | -13% | 74% | 10µM* | 3% | -35%
COc1ccc(Cn2c(CNC(=O)Cc3ccc(OC)c(OC)c3)nc3cccnc32)cc1 | . | 1% | 1% | -2% | .
COc1ccc(-c2c(C#Cc3ccsc3)c3ccccc3n2C)cc1 | -3% | 9% | 20µM* | -18% | -33%
COCCCn1c(N)c(C(=O)NCc2ccco2)c2nc3ccccc3nc21 | 32% | -27% | 7.1µM* | -1% | 38%
CCOc1ccc(NC(=O)CN2C(=O)C(c3ccccc3)=NC23CCCCCC3)cc1 | . | 8% | 3% | 16% | .
CCOc1ccc(-n2c(N)c(C(=O)NCc3ccco3)c3nc4ccccc4nc32)cc1 | 0% | ? | 50µM* | -1% | -22%
COc1ccccc1/C=C/c1nc(S(=O)(=O)c2ccccc2)c(NCCN(C)C)o1 | 27% | -4% | 22µM* | -14% | 123%
Cc1ccccc1-c1nc(CS(=O)(=O)CC(=O)NCCCc2ccccc2)c(C)o1 | . | -23% | -32% | 1% | .
COc1cc(/C=C2\SC(N)=NC2=O)ccc1OCC(=O)Nc1ccc(C)cc1 | 10% | -1% | -12% | ? | 10µM*
COc1ccc(/C(C)=N/OC/C(O)=C(\C#N)c2nc3ccccc3[nH]2)c(OC)c1 | 82% | -12% | -12% | -12% | 14µM*
CC[C@H](C)[C@H]1O[C@]2(C=C[C@@H]1C)C[C@@H]1C[C@@H](C/C=C(\C)[C@@H](O[C@H]3C[C@H](OC)[C@@H](O[C@H]4C[C@H](OC)[C@@H](O)[C@H](C)O4)[C@H](C)O3)[C@@H](C)/C=C/C=C3\CO[C@@H]4[C@H](O)C(C)=C[C@@H](C(=O)O1)[C@]34O)O2 | . | 0% | . | . | .
Cc1ccc(-c2cc(NC(=O)CCl)n(-c3ccccc3)n2)cc1 | -4% | 22µM* | ? | 9% | -27%
NC(=S)NNc1c(F)c(F)c(F)c(F)c1F | 43% | -5% | 40µM* | -20% | -31%
COc1cc(/C=N/NP(=S)(c2ccccc2)c2ccccc2)ccc1O | 16% | 27% | -9% | ? | -50%
CN(Cc1cnccn1)Cc1nc(Cc2ccccc2Cl)no1 | 6% | -9% | 3% | -2% | 2%
CCn1cc(C(=O)NCc2ccccc2Cl)c(=O)c2cc(S(=O)(=O)N3CCc4ccccc4C3)ccc21 | . | -10% | -2% | 4% | .
N[C@@H](Cc1ccc(N(CCCl)CCCl)cc1)C(=O)O | -8% | -20% | 14µM* | -1% | -18%
NS(=O)(=O)c1ccc(NC(=S)Nc2cc(Cl)c(Cl)cc2Cl)cc1 | 6% | -28% | 32µM* | -3% | -30%
COc1ccc(C(C)=O)cc1COC(=O)c1cc(C)oc1C | 11% | -7% | ? | -15% | 2%

Screening data from PubChem.
